Inconclusive results are not listed. Calls follow the shape of the dose curve; as a rule, active = well fitted activation curve with a large enough effect in the main read-out, with a control signal flat (not every such curve was filed as active); inconclusive = small, poorly fitted or top-dose-only effect, or effect the other way, or a change in a side signal; inactive = flat fitted curve, though single readings scatter.
Molecular target: 3',5'-cyclic-AMP phosphodiesterase 4B (Homo sapiens) (UniProt Q07343)
Sequence (Q07343 whole entry, looked up): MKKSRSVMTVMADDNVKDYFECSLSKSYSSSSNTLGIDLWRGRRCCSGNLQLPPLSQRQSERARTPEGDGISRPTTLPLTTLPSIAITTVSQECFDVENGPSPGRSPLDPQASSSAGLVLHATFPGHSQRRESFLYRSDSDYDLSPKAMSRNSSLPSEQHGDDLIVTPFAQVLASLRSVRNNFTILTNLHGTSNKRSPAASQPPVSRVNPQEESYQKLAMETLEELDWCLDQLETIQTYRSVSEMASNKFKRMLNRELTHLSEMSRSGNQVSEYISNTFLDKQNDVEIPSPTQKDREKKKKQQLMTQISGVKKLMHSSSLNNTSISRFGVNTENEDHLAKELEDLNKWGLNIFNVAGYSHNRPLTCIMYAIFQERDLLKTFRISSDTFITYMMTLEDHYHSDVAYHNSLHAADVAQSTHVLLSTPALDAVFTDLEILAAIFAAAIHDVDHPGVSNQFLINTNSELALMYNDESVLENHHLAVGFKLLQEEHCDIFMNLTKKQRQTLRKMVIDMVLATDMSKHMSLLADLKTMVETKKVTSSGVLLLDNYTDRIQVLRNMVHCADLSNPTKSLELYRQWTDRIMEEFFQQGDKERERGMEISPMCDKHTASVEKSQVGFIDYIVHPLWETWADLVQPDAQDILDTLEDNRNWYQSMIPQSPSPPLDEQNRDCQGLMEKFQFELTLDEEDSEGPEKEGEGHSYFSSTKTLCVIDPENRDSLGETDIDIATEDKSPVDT
Experiment: qHTS Assay for Inhibitors of PDE-IV (AID 607); also: % of control where 0% means no effect
Conditions: HEK293 ACTOne CNG channel cells, membrane potential fluorescence; series mostly up to 22.9 µM; activation (PDE inhibition): at the top concentration
Summary of the method: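 Cell-based read-out of cAMP via a modified cyclic nucleotide-gated channel and membrane potential dye (535/590 nm) in HEK293 cells expressing PDE4 endogenously. Compounds tested up to 22.9 uM final; 100 uM RO 20-1724 reference.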

Activation (PDE inhibition), inactive:
O=C(O)[C@H]1CC=CC[C@@H]1C(=O)Nc1cccc(O)c1 1.24%
O[C@@H](c1cc([C@@]23C[C@H]4CC[C@@H]2C[C@H](C4)C3)nc2c(Cl)cc(Cl)cc12)[C@@H]1CCCCN1 0.123%
CCOC(=O)c1cnc(N(C)C)nc1SC(=N)N -2.86%
OC[C@@H]1O[C@H](n2cnc3c(/C=C(\O)c4ccccc4)ncnc32)[C@H](O)[C@@H]1O -4.52%
Cc1nc2ccccc2nc1-c1ccc(N=[N+]([O-])c2ccc(-c3nc4ccccc4nc3C)cc2)cc1 11.9%
O=C1[C@@H]2[C@@H](C(=O)N1c1ccc(OCc3ccccc3)cc1)[C@@H]1c3ccccc3[C@@H]2[n+]2ccccc21 -3.91%
Cc1ccc(C2=C(Cl)C(=O)C(c3ccc(C)cc3)=C(Cl)C2=O)cc1 4.86%
C[C@@]12CC[C@@H]3[C@H](CCC4=CC(=O)CC[C@]43C)[C@@H]1CC[C@@H]2C(=O)Cn1cnc2c(=S)nc[nH]c21 1.72%
Cc1ncn(-c2ccccc2O)c1C 3.36%
O=[N+]([O-])c1ccc(CSCc2ccc(Cl)cc2)cc1 2.08%
O=C(O)CCNc1ncnc2nc[nH]c12 6.71%
COc1ccc(Cc2ccccc2C(=O)O)c2ccccc12 5.02%
O[C@@H](c1cc(C(F)(F)F)nc2c(Cl)cc(Cl)cc12)[C@@H]1CCCCN1 0.0965%
O=C(O)C[C@H](S)C(=O)O 2.64%
CC(C)C12CC[C@@]3(CC[C@H]4[C@@](C)(CCC[C@]4(C)C(=O)O)[C@@H]3C1)[C@@H](CN)C2 9.59%
Cc1ccc(C)c(/C(=N\N=C(N)N)C2CC2)c1 -4.98%
Nc1ncnc2c1ncn2[C@H]1O[C@@H](C(=O)O)[C@@H](O)[C@H]1O 4.95%
Oc1c(CN2CCN(c3ccccc3)CC2)cc(Br)c2cccnc12 -5.22%
N/N=C1/CC(=O)NC(=O)N1 -2.31%
N[C@@H](CC1=CS(=O)(=O)c2ccc(Cl)cc21)C(=O)O -11.5%
C[N+]1([C@H](CO)Cc2c[nH]c3ccccc23)Cc2ccccc2C1 10.1%
c1ccc(C[n+]2cccc(-c3cc4ccccc4[nH]3)c2)cc1 6.2%
C[N+](C)(C)CCCSc1nc2ccccc2[nH]1 1.95%
Cc1cc(=Nc2ccc3c(c2)c(N)cc(C)[n+]3C)nc(N)n1C -3.66%
COc1ncc2nc(CCc3ccccc3)c(=O)n(C)c2n1 -16.9%
C[C@H](NC(=O)c1ccc(Cl)c(Cl)c1)c1ccc(-c2ccccc2)cc1 9.2%
COc1ccc2cc1Oc1ccc(cc1)C[C@@H]1c3c(cc(OC)c4c3Oc3cc5c(cc3O4)CCN[C@H]5C2)CCN1C 17.2%
O=C(O)/C=C\C(=O)Nc1cccc2c1-c1ccccc1C2=O 1.2%
O=C(O)/C=C\C(=O)N1Cc2cc3ccccc3nc2C1 13.8%
O=C(Nc1cccc2cccnc12)[C@@H]1[C@@H](C(=O)O)[C@H]2CC[C@@H]1O2 -4.54%
CC(C)C(=O)C(C)(C)CCc1ccccn1 -2.97%
OCCN(CCO)c1ncnc2nc[nH]c12 2.22%
CCN(CC)CC[n+]1ccc2c(C)c3[nH]c4ccc(O)cc4c3c(C)c2c1 -3.69%
CN(C)CCC(=O)[C@@]1(O)CC[C@H]2[C@H]3CC=C4C[C@@H](O)CC[C@]4(C)[C@H]3CC[C@]21C 10.3%
O=C1C=CC(=Nc2cccc3c(N=C4C=CC(=O)O4)cccc23)O1 0.572%
COc1ccc2c3c(ccc2c1)N[C@H](C(=O)O)CC3 1.68%
N=C1CCC[C@@H]1C(=S)SCCC(N)=O 5.19%
CCN(CC)CC[n+]1ccc2c(C)c3[nH]c4ccccc4c3c(C)c2c1 -5.96%
O=CN1CCN(C[C@H](O)CN2CCCCC2)CC1 -15.1%
Oc1cc(O)c2c(c1)O[C@@H](c1ccc(O)c(O)c1)[C@H](O[C@@]1(c3cc(O)c(O)c(O)c3)Oc3cc(O)cc(O)c3[C@H](O)[C@@H]1O)C2 4.42%
